Experimental data from PubChem BioAssay AID504843 (Broad Institute, 2011).
About 360 (30%) of roughly 1,200 compounds were called active. The rule behind the calls is not given here. Not all results are given here. Measured potencies and affinities stand elsewhere.

Test: bacterial growth inhibition, dose response, counter-screen, BacTiter-Glo luminescence, cherry-picked samples (AID 504843);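 note: growth measured after 8 h incubation at 30 °C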
Settings: BacTiter-Glo ATP luminescence; series mostly up to 15 µM
In the case of `Cc1ccc(NC(=O)NCc2ccccn2)cc1Cl`, the outcome was “inactive”. In the case of `Cc1ccc(NC(=O)c2ncn(CCCNCc3ccccn3)n2)cc1C`, the outcome was “inactive”. In the case of `COc1ccc(CN2CCN(C(=O)C3CCC(CNS(=O)(=O)c4ccccc4)CC3)CC2)c(OC)c1OC` (stereo not drawn), the outcome was “inactive”. With `Cc1nc2ncnn2c(C)c1CCC(=O)N1CCCCC1` the outcome was “inactive”. With `COc1ccc(Nc2cc(C)nc3nc(C)nn23)c(OC)c1` the outcome was “inactive”. For `CSc1ccc(NC(=O)N2CCN(c3nc4ccccc4s3)CC2)cc1`, the outcome was “inactive”. For `O=C(Cn1cc([N+](=O)[O-])cn1)N1CCN(c2ccccc2)CC1`, the outcome was “inactive”. In the case of `COCCC1CCCCN1C(=O)c1cccc(OC2CCN(S(C)(=O)=O)CC2)c1` (stereo not drawn), the outcome was “inactive”. In the case of `CCN1CCN(CCCNc2ncnc3nc[nH]c23)CC1`, the outcome was “inactive”. In the case of `C1=C(CCNc2ncnc3c2cnn3-c2ccccc2)CCCC1`, the outcome was “inactive”. In the case of `COc1ccc(-c2c(-c3cc(OC)cc(OC)c3)n(C)c3ccc(-c4ccc(S(N)(=O)=O)cc4)cc23)cc1`, the outcome was “inactive”. With `CC(C)c1ccc(C(=O)CN2C(=O)NC3(CCc4ccccc43)C2=O)cc1` (stereo not drawn) the outcome was “inactive”. In the case of `Cc1nc(Cl)c(C(=O)NCc2ccccc2)c(C)c1Cl`, the outcome was “inactive”. For `C#CCOCCOCCOCCNc1nc(N2CCN(C(=O)Cn3cc(CC(C)O)nn3)CC2)nc(N2CCN(C(=O)[C@H](CCCCN)n3cc(CCCC)nn3)CC2)n1` (stereo partly drawn), the outcome was “inactive”. For `O=C(C1CCCO1)N1CCN(c2c3c(nc4cc(-c5ccc(F)cc5)nn24)CCC3)CC1` (stereo not drawn), the outcome was “inactive”. For `Nc1nc(CN2CCCCC2)cs1`, the outcome was “inactive”. With `Nc1nc(NCC2CCCO2)nc(Nc2cccc(Cl)c2)c1[N+](=O)[O-]` (stereo not drawn) the outcome was “inactive”. In the case of `O=C(NCc1ccccc1)C(=O)NCC1OCCN1S(=O)(=O)c1ccc([N+](=O)[O-])cc1` (stereo not drawn), the outcome was “inactive”. In the case of `COC(=O)c1ccc(Cl)cc1NC(=O)/C=C/c1ccc(C)o1`, the outcome was “inactive”. With `CC(NC(=O)c1ccc([N+](=O)[O-])cc1[N+](=O)[O-])c1ccc(-c2ccccc2)cc1` (stereo not drawn) the outcome was “inactive”. In the case of `O=C(Cn1nc(C(F)(F)F)c2c1CCCC2)NCc1ccco1`, the outcome was “inactive”. With `O=C(Nc1ccc(F)cc1)C1CC(=O)N(Cc2ccco2)C1` (stereo not drawn) the outcome was “inactive”. In the case of `CN(Cc1cn[nH]c1-c1ccc(-c2ccccc2)cc1)CC1CCOCC1`, the outcome was “inactive”. In the case of `COc1ccc2c(c1)c1c3n2CCN(C)C3=NCC1`, the outcome was “inactive”. With `CC(C)C(C(=O)NC1CCCC1)N(CC1CCCO1)C(=O)CNS(=O)(=O)c1ccccc1` (stereo not drawn) the outcome was “inactive”. In the case of `CCCCC(=O)N(c1ccc(C)c(C)c1)C1C=CS(=O)(=O)C1` (stereo not drawn), the outcome was “inactive”. In the case of `COc1ccccc1N(CC(=O)NC1CCCC1)C(=O)c1csnn1`, the outcome was “inactive”. In the case of `COc1cc(CNc2ccc3[nH]c(=O)[nH]c3c2)ccc1OCC(=O)NC(C)(C)C`, the outcome was “inactive”. With `Cc1nc2ccccn2c1/C(O)=C1\C(=O)C(=O)N(CCN(C)C)C1c1ccco1` (stereo not drawn) the outcome was “inactive”. In the case of `CCN(C[C@H]1N[C@@](Cc2ccccc2)(C(=O)OC)[C@H]2C(=O)N(C)C(=O)[C@@H]12)C(C)=O`, the outcome was “inactive”. For `CCOCCOc1nc2c(c(=O)n(C)c(=O)n2C)n1Cc1ccc(C)cc1`, the outcome was “inactive”. In the case of `CCc1cccc2c1NC(=O)C2(O)N1CCCC(C)C1` (stereo not drawn), the outcome was “inactive”. For `CCOC(=O)c1ccccc1NC(=S)N1CC(C)CC(C)C1` (stereo not drawn), the outcome was “inactive”. In the case of `COc1ccc(/C=C/C(=O)Nc2ccccc2C(=O)O)cc1OC`, the outcome was “inactive”. In the case of `CC1(C)CC(=O)c2cc3c(nc2C1)CC(C)(C)CC3=O`, the outcome was “inactive”. For `CC(C)NC(=O)CN1CCN(C(=O)c2ccc3oc(CCCc4ccccc4)nc3c2)CC1`, the outcome was “inactive”. With `Cc1nn(C)c(C)c1S(=O)(=O)N(CC(=O)NCCCN1CCC(C)CC1)c1ccc(C(C)C)cc1` the outcome was “inactive”. With `O=C(CN(Cc1ccccc1Cl)C(=O)CNS(=O)(=O)c1ccc(F)cc1)NCC1CCCO1` (stereo not drawn) the outcome was “inactive”. In the case of `O=C(CSc1ncnc2ccccc12)NCc1ccco1`, the outcome was “inactive”. In the case of `COc1ccccc1N1CCN(C(=O)CSc2nnc(NC(=O)C(C)C)s2)CC1`, the outcome was “inactive”. For `Cc1ccc(Cn2c(=O)oc3ccccc32)cc1`, the outcome was “inactive”. In the case of `Cc1cccc(NC(=S)N/N=C/c2c[nH]c3ccccc23)c1`, the outcome was “inactive”. In the case of `CC1CCCN(C(=O)c2nn(C)c3c2CSc2ccccc2-3)C1` (stereo not drawn), the outcome was “inactive”. With `O=C(NCCNC(=O)c1ccccc1F)c1ccccn1` the outcome was “inactive”. With `CCCC(=O)NC1=C(C#N)C2(CCCC2)Cc2ccccc21` the outcome was “inactive”. In the case of `COc1ccccc1NC(=O)NCCCCc1ccccc1`, the outcome was “inactive”. For `COc1ccccc1NC(=S)NC1CC2CCC1C2` (stereo not drawn), the outcome was “inactive”. With `O=C(CN1CCN(c2ccccc2)CC1)N1N=CCC1c1ccccc1` (stereo not drawn) the outcome was “inactive”. For `Cc1cc(C)n2nc(SCC(=O)N3CCN(c4ccccc4)CC3)nc2n1`, the outcome was “inactive”. With `CCCSc1nnc(CNS(=O)(=O)c2ccc(C)cc2)n1C` the outcome was “inactive”. In the case of `COC(=O)[C@H](CC(C)C)N(Cc1ccccc1)S(=O)(=O)N(Cc1ccccc1)[C@@H](CC(C)C)C(=O)OC`, the outcome was “inactive”. With `CCN(CC)S(=O)(=O)c1ccc(OC)c(NC(=O)c2ccc(=O)[nH]c2)c1` the outcome was “inactive”. In the case of `Nc1cc(S(=O)(=O)C(F)(F)F)ccc1C(=O)O`, the outcome was “inactive”. In the case of `N#Cc1cccc(Nc2c3c(nc4ccccc24)CCCC3)c1`, the outcome was “inactive”. In the case of `O=C1c2cccc3cccc(c23)C(=O)N1CC1CCN(CC(O)COc2ccc3ccccc3c2)CC1` (stereo not drawn), the outcome was “inactive”. With `CC(=O)c1ccccc1OCC(O)CN1CCN(C(c2ccccc2)c2ccccc2)CC1` (stereo not drawn) the outcome was “inactive”. For `Cc1cc(C)c(C#N)c(SCS(=O)c2ccc(C(C)(C)C)cc2)n1` (stereo not drawn), the outcome was “inactive”. With `C#CCNC(=O)C1=C[C@H](c2csc3ccccc23)[C@@H](CCCO)[C@H](OCC)O1` the outcome was “inactive”. In the case of `CN(C/C=C/c1ccccc1[N+](=O)[O-])Cc1ccccc1`, the outcome was “inactive”. In the case of `O=S(=O)(c1cc(Cl)cc(Cl)c1O)N1CCC2(CC1)OCCO2`, the outcome was “inactive”. For `Cc1cccn2c(=O)c3cc(S(=O)(=O)c4ccccc4)c(=N)n(Cc4ccco4)c3nc12`, the outcome was “inactive”. For `O=C(O)[C@@H](c1ccccc1)N1Cc2ccccc2C1=O`, the outcome was “inactive”. With `CC1CC(=O)N(c2ccc(Br)cc2)C(=O)C1` the outcome was “inactive”. In the case of `COc1ccc(OCc2nnc(SCC(=O)N3C(C)CCCC3C)o2)cc1` (stereo not drawn), the outcome was “inactive”. In the case of `CC(C)(C)c1cc(NS(=O)(=O)c2ccc3c(c2)OCCO3)on1`, the outcome was “inactive”. With `Cc1cc(NC(=O)c2ccc([N+](=O)[O-])cc2)n(C)n1` the outcome was “inactive”. In the case of `O=C(COc1ccc([N+](=O)[O-])cc1)Nc1cccc2nsnc12`, the outcome was “inactive”. In the case of `COc1ccc2nc(SCC(=O)Nc3cc(OC)c(OC)cc3C(=O)O)c(C)cc2c1`, the outcome was “inactive”. In the case of `O=C(Nc1ccc(S(=O)(=O)Nc2ncccn2)cc1)c1cncc(Br)c1`, the outcome was “inactive”. For `O=C(COC(=O)C12CC3CC(CC(Br)(C3)C1)C2)Nc1cccnc1Cl`, the outcome was “inactive”. With `Cc1ccc(S(=O)(=O)CCNC(=O)Cc2ccc(Cl)cc2)cc1` the outcome was “inactive”. In the case of `Cc1ccnc(SCCn2c(N3CC(C)CC(C)C3)nc3c2c(=O)n(C)c(=O)n3C)n1` (stereo not drawn), the outcome was “inactive”. For `Cc1cc(N2C(=O)c3ccc(C(=O)Nc4ccc(O)cc4C(=O)O)cc3C2=O)no1`, the outcome was “inactive”. With `O=C(N/N=C/C1=C(N2CCOCC2)C(=C\c2ccccc2)/CC1)Nc1ccccc1` the outcome was “inactive”. With `COc1cccc(C2C(C(=O)OC(C)C)=C(C)Nc3ncnn32)c1` (stereo not drawn) the outcome was “inactive”. With `COc1ccc(Nc2nc3ccccc3nc2-n2nc(C)cc2C)cc1` the outcome was “inactive”. In the case of `Cc1csc(NC(=O)c2c(-c3c(Cl)cccc3Cl)noc2C)n1`, the outcome was “inactive”. For `COc1cc(OC)c2c(C)cc(=O)oc2c1`, the outcome was “inactive”. For `COc1cccc(-n2c(SCc3ccccn3)nc3c(c2=O)SCC3)c1`, the outcome was “inactive”. For `COc1ccc(NC(=O)c2ccccc2[N+](=O)[O-])cc1OC`, the outcome was “inactive”. For `CCN(CC)CCCn1c(C)cc2c(c1=O)C(c1cccc(Cl)c1)C(C#N)=C(N)O2` (stereo not drawn), the outcome was “inactive”. For `O=C(CSc1ncccn1)N/N=C/c1cccs1`, the outcome was “inactive”. In the case of `Cc1ccnc(SCC(=O)c2cccs2)n1`, the outcome was “inactive”. In the case of `COc1cc(NC2c3ccccc3C(=O)N2Cc2ccc3c(c2)OCO3)cc(OC)c1OC` (stereo not drawn), the outcome was “inactive”. For `COc1ccccc1N1CCN(CC(=O)Nc2ccc3c(c2)OCCO3)CC1`, the outcome was “inactive”. In the case of `COc1ccc(C(=O)NC(C(=O)NCc2ccccn2)C(C)C)cc1` (stereo not drawn), the outcome was “inactive”. With `COc1cccc(C(=O)NCCS(=O)(=O)NCc2ccccn2)c1` the outcome was “inactive”. For `Cc1nn2c(SCC(=O)c3cccs3)cc(C(C)(C)C)nc2c1-c1ccccc1`, the outcome was “inactive”. For `O=c1[nH]c(-c2ccccn2)nc2ccccc12`, the outcome was “inactive”. For `CC1=NCC(C)c2c1[nH]c1ccccc21` (stereo not drawn), the outcome was “inactive”. In the case of `COC(=O)c1sccc1NC(=O)c1ccc2c(c1)OCO2`, the outcome was “inactive”. With `O=C(CNC(=O)c1ccccc1)NC1(C(=O)NC2CCCC2)CCCCC1` the outcome was “inactive”. With `COc1ccc(Cl)cc1C(=O)NCCN(C)C` the outcome was “inactive”. With `CCCCN1C(=O)C(CC(=O)NCC)SC1=Nc1ccccc1` (stereo not drawn) the outcome was “inactive”. For `C=C1CSc2nc(=O)c3c4c(sc3n21)CCCC4`, the outcome was “inactive”. In the case of `COc1ccc(CCNC(=O)CN2CCOc3ccccc32)cc1OC`, the outcome was “inactive”. For `COC(c1ccccc1)c1nnc(CCC(=O)N(C)C(C2CC2)C2CC2)o1` (stereo not drawn), the outcome was “inactive”. In the case of `O=C(Nc1ccccc1F)C1CCN(C(=O)Cc2ccccc2)CC1`, the outcome was “inactive”. With `O=C(CCNC(=O)C1CCN(S(=O)(=O)c2ccc(F)cc2)CC1)Nc1nccs1` the outcome was “inactive”. In the case of `O=C(CCC(=O)Nc1ccccc1)N/N=C/c1ccncc1`, the outcome was “inactive”. For `CC(=O)Nc1ccc(NC(=O)CSc2ccccn2)cc1`, the outcome was “inactive”. For `C/C=C(/C)C(=O)Nc1cccc(C2=NOC3(C2)C[C@H](C(N)=O)N(C(=O)c2ccc(Cl)cc2)C3)c1` (stereo partly drawn), the outcome was “inactive”. With `Cc1ccc(S(=O)(=O)N2CCC(C(=O)Nc3nnc(C)s3)CC2)cc1` the outcome was “inactive”. With `Cc1nc2ccc(NC(=O)C3CCN(S(=O)(=O)c4cccs4)CC3)cc2s1` the outcome was “inactive”. In the case of `Cc1noc(C)c1COc1ccccc1C(=O)NC1CCC(C)CC1` (stereo not drawn), the outcome was “inactive”. For `N#Cc1cccc(C(=O)OCC(=O)NCc2ccco2)c1`, the outcome was “inactive”. For `Cc1cccc(N(CC(=O)NC(C)(C)C)C(=O)CCC(=O)Nc2nccs2)c1`, the outcome was “inactive”. With `CS(=O)(=O)N(CC(=O)NC1CCCC1)c1cccc(F)c1` the outcome was “inactive”.
